One may read the inhibition as the relative decrease from the control value, in per cent.

Experimental findings from ChEMBL document CHEMBL1961873, “Compounds: GSK PKIS; Assays: Nanosyn kinase panel” (2012) are described below.

Assay [1] has as its target Sphingosine kinase 1 (Homo sapiens) (UniProt Q9NYA1). To be noted: at 1 µM.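 Also: mean SPHK1 inhibition value reported from the GSK PKIS kinase panel screen.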
In assay [2] the target is T1, Sphingosine kinase 2 (Homo sapiens) (UniProt Q9NRA0).
T1 sequence (whole entry): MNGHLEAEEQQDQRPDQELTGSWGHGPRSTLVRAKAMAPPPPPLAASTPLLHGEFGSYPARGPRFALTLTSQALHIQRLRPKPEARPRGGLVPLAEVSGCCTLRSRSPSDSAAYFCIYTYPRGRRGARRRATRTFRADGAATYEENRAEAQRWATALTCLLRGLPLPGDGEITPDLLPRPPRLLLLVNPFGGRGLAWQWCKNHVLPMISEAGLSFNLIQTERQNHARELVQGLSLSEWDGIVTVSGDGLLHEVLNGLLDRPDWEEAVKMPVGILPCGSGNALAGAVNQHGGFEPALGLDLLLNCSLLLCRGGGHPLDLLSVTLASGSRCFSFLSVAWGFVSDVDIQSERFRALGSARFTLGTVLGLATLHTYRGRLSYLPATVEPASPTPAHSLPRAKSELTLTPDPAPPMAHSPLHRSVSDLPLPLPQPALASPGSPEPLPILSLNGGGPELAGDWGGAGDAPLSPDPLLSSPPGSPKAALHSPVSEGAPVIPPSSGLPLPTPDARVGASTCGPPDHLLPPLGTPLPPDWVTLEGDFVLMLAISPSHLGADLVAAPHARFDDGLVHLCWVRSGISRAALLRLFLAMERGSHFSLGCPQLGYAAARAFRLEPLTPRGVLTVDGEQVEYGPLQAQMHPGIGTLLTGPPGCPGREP
To be noted: at 0.1 µM.

The target in assay [3] is T1, Sphingosine kinase 2 (Homo sapiens). Particulars: at 1 µM.
Assay [4] has as its target Casein kinase II subunit alpha (Homo sapiens) (UniProt P68400). Particulars: at 1 µM.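 Also: reported value is the mean CK2 inhibition.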
The target of assay [5] is T2, Inhibitor of nuclear factor kappa-B kinase subunit alpha (Homo sapiens) (UniProt O15111).
T2 sequence (whole entry): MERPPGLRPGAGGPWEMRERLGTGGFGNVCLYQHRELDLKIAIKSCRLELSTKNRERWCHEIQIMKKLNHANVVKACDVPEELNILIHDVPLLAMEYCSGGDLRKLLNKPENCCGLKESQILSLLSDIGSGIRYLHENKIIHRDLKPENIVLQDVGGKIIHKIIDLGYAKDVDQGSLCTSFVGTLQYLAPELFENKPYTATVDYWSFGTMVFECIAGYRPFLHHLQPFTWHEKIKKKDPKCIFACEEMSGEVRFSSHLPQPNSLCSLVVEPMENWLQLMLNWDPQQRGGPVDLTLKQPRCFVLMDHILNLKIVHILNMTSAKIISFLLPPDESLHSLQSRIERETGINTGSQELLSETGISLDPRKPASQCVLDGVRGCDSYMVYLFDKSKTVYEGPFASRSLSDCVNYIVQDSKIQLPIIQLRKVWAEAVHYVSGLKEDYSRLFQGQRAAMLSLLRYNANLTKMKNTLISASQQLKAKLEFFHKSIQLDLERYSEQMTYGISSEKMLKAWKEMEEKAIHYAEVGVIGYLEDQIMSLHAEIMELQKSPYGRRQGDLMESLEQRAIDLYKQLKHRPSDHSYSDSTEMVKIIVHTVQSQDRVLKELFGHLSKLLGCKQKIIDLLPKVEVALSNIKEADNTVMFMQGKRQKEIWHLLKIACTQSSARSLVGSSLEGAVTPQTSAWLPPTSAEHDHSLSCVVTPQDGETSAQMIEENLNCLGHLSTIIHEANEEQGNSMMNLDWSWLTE
To be noted: at 0.1 µM.

In assay [6] the target is T2, Inhibitor of nuclear factor kappa-B kinase subunit alpha (Homo sapiens). Particulars: at 1 µM.
Assay [7] deals with T3, Inhibitor of nuclear factor kappa-B kinase subunit beta (Homo sapiens) (UniProt O14920).
T3 sequence (whole entry): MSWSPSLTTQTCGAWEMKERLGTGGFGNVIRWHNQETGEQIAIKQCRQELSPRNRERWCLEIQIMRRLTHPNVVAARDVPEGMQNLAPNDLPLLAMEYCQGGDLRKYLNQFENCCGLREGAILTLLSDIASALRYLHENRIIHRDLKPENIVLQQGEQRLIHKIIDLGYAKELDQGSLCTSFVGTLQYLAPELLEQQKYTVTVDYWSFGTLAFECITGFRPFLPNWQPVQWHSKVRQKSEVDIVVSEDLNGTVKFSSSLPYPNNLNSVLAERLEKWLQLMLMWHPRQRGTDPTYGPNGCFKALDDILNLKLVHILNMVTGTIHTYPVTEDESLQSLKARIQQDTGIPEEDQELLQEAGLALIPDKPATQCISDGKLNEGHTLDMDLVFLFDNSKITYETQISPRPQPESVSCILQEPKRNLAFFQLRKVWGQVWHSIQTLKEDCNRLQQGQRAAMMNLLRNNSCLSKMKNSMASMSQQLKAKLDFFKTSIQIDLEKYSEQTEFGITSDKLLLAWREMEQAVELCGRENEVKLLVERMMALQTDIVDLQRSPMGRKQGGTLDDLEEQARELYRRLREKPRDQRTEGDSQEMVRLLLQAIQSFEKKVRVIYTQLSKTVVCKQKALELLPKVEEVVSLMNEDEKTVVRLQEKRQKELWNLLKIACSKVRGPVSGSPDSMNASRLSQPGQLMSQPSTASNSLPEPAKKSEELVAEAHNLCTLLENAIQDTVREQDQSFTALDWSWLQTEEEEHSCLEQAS
To be noted: at 0.1 µM.

In assay [8] the target is T3, Inhibitor of nuclear factor kappa-B kinase subunit beta (Homo sapiens). Particulars: at 1 µM.
The target of assay [9] is T4, Inhibitor of nuclear factor kappa-B kinase subunit epsilon (Homo sapiens) (UniProt Q14164).
T4 sequence (whole entry): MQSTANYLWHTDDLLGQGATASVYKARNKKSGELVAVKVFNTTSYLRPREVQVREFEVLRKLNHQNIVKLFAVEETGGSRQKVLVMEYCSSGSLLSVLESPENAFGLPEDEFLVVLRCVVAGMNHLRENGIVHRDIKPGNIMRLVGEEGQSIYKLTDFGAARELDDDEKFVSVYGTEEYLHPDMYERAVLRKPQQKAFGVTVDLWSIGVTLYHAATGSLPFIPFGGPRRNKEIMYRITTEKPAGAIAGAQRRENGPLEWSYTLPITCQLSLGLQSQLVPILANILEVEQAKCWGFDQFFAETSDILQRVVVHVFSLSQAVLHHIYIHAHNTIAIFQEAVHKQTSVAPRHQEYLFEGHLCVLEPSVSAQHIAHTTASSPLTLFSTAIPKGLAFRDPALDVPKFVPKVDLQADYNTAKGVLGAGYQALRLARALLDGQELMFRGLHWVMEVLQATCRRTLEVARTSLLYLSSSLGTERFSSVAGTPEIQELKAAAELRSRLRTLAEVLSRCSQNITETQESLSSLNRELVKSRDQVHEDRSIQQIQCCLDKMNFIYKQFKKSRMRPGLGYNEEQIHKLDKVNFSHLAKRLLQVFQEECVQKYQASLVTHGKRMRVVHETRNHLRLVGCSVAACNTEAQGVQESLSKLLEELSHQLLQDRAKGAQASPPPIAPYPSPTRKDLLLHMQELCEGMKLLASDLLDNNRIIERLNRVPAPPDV
Particulars: at 0.1 µM.

Assay [10] deals with T4, Inhibitor of nuclear factor kappa-B kinase subunit epsilon (Homo sapiens). Particulars: at 1 µM.
In assay [11] the target is T5, Serine/threonine-protein kinase Nek1 (Homo sapiens) (UniProt Q96PY6).
T5 sequence (whole entry): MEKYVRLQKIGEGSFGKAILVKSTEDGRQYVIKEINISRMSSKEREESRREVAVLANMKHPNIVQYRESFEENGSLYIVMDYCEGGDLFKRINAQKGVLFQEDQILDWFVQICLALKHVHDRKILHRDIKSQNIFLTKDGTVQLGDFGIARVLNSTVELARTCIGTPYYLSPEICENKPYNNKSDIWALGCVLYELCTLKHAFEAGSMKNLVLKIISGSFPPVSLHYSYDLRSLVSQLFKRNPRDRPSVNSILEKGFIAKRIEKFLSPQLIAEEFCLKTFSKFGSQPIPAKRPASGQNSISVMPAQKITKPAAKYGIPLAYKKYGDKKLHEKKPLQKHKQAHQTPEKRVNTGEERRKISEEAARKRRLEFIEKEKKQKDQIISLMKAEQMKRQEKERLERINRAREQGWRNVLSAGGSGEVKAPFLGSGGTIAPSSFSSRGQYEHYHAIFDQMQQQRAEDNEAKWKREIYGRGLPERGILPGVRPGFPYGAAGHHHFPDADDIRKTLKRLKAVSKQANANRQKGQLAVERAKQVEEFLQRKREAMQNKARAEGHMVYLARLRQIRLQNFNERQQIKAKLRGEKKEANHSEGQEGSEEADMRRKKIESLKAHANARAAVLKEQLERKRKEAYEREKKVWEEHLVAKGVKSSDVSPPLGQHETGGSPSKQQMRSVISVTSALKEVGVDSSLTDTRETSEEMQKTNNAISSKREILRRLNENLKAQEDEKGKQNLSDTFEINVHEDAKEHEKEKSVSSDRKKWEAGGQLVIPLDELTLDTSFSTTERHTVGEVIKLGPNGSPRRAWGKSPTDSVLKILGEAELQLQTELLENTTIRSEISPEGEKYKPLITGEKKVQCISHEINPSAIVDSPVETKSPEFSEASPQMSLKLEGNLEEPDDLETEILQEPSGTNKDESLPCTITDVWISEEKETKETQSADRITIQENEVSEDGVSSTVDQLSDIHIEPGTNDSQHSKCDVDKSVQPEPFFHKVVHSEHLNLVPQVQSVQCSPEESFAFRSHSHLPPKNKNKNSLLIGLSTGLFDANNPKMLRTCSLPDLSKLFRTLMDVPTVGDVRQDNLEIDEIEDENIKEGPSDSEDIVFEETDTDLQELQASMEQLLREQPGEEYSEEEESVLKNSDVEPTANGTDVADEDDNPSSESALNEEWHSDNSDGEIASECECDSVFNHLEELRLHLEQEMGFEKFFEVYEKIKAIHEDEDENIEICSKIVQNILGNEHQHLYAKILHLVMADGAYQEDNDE
To be noted: at 0.1 µM.

Assay [12] addresses T5, Serine/threonine-protein kinase Nek1 (Homo sapiens). Particulars: at 1 µM.
Assay [13] concerns the target T6, Serine/threonine-protein kinase Nek2 (Homo sapiens) (UniProt P51955).
T6 sequence (whole entry): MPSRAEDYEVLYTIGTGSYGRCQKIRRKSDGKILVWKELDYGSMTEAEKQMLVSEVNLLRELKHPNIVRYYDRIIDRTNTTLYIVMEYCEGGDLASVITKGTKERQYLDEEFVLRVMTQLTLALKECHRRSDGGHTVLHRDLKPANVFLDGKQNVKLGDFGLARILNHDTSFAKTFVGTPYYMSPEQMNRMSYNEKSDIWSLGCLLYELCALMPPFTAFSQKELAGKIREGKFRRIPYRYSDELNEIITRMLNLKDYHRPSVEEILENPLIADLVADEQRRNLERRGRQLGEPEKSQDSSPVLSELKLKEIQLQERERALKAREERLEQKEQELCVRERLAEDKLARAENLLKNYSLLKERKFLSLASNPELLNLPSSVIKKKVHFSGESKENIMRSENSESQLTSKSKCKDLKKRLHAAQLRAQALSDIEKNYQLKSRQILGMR
To be noted: at 0.1 µM.

The target in assay [14] is T6, Serine/threonine-protein kinase Nek2 (Homo sapiens). To be noted: at 1 µM.
Assay [15] has as its target Serine/threonine-protein kinase Nek6 (Homo sapiens) (UniProt Q9HC98). To be noted: at 0.1 µM.
For assay [16] the target is unchanged. To be noted: at 1 µM.
Assay [17] has as its target Serine/threonine-protein kinase Nek7 (Homo sapiens) (UniProt Q8TDX7). Particulars: at 0.1 µM.
Assay [18] has the same target. Particulars: at 1 µM.
Assay [19] addresses T7, Serine/threonine-protein kinase Nek9 (Homo sapiens) (UniProt Q8TD19).
T7 sequence (whole entry): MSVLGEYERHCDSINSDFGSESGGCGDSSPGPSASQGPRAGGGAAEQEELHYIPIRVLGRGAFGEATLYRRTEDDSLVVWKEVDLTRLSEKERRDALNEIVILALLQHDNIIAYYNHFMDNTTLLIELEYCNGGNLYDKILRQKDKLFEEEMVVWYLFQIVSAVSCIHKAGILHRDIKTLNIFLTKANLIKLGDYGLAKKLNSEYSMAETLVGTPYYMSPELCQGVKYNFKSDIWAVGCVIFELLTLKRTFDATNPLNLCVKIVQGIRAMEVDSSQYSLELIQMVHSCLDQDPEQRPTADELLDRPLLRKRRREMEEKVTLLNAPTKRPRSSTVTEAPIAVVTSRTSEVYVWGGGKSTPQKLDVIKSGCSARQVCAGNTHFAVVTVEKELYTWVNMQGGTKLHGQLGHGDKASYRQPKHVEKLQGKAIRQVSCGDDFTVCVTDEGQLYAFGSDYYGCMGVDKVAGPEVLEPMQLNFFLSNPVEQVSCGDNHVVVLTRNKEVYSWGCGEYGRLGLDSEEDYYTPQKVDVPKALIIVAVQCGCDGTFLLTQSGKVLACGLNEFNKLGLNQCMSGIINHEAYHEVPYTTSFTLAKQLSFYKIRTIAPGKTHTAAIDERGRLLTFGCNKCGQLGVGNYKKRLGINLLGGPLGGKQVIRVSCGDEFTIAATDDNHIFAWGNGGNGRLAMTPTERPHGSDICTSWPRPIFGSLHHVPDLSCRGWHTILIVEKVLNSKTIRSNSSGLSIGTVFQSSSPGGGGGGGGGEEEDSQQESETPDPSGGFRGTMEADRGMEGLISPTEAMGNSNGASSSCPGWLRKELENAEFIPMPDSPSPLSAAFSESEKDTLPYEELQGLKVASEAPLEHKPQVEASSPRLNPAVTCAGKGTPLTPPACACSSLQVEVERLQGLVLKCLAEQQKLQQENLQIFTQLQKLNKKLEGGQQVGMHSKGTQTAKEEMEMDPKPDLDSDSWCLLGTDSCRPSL
Particulars: at 0.1 µM.

Structures are written as SMILES.

Serine/threonine-protein kinase Nek7 (Homo sapiens), sequence (Q8TDX7 whole entry, looked up): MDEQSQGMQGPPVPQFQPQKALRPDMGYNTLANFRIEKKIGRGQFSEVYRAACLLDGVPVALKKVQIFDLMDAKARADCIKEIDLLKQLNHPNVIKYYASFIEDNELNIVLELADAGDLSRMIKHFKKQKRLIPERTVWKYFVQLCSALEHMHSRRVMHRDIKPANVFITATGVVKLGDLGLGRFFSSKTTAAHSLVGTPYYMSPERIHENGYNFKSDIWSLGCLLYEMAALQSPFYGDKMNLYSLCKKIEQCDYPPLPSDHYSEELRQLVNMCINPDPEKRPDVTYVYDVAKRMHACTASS
Serine/threonine-protein kinase Nek6 (Homo sapiens), sequence (Q9HC98 whole entry): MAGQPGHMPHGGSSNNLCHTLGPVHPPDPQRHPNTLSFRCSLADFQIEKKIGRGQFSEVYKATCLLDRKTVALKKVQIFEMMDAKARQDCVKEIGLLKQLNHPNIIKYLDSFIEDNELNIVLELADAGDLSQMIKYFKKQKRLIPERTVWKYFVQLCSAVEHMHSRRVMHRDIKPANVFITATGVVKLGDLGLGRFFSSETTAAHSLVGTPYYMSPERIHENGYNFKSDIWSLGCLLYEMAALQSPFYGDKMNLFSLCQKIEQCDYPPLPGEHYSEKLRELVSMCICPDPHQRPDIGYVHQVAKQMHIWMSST
Casein kinase II subunit alpha (Homo sapiens), sequence (P68400 whole entry, looked up): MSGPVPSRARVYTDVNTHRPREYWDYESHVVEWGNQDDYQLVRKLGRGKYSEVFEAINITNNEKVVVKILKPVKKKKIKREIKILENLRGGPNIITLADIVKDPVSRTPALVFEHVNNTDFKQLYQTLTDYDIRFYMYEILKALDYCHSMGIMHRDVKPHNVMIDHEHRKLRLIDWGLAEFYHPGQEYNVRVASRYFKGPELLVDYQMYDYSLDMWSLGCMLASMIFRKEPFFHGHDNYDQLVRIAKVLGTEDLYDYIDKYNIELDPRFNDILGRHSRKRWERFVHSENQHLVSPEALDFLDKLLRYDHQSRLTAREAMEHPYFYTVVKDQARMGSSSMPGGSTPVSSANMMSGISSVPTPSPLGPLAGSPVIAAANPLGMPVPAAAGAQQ
Sphingosine kinase 1 (Homo sapiens), sequence (Q9NYA1 whole entry): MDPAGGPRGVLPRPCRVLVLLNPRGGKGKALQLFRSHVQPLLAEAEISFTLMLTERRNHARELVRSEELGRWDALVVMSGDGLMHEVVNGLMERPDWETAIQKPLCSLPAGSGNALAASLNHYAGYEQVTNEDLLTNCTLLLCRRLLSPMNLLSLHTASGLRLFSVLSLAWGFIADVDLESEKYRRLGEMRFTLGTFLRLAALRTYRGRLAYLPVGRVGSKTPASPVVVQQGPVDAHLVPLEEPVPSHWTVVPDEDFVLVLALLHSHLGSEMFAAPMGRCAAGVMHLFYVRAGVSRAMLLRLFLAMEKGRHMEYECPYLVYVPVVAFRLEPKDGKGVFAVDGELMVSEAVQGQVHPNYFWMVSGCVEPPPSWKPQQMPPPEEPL

With `CCC(=O)Nc1ccc(C)c(-c2ccc(C(=O)NCC3CC3)cc2)c1`, the inhibition in assay [1] was 0.8%; in assay [2], -0.3%; in [3] it was 0.9%; in assay [4] it was 2.11%; in assay [5] it was 10.5%; in assay [6] it was 7.65%. The inhibition in assay [7] turned out to be 5.07%; in assay [8] it was 5.57%; in assay [9], 9.75%; in assay [10] it was 4.21%; in [11] it was 2.34%; in [12], 2.64%. The inhibition in assay [13] was found to be 4.55%; in [14], 0.77%; in [15], 2.45%; in [16] it was 0.12%; in [17] it was 3.13%; in assay [18] it was 8.32%. Further, in assay [19], the inhibition came to 8.46%.
